Source: PubChem (National Center for Advancing Translational Sciences (NCATS))
NS1 inh: blocks influenza NS1 protein function; Potency, µM (doses to about 46.1 µM), without a hit: at the top dose activity, positive = more growth; 270,000 compounds, 0.4% hits; calls by dose curve; note: actives are rising curves; nearly all actives have a fitted effect of over 50% in size
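OD600 was taken as the measure of yeast growth restored by compound in an NS1-expressing S. cerevisiae strain. Cells had been washed out of glucose medium and diluted 1:100 into galactose -URA medium, pH 6.0.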
TbPYK inhibitor: inhibitors of Trypanosoma brucei pyruvate kinase | TbPYK enzyme, Kinase-Glo Plus ATP luminescence, 45 min | 410,000 compounds, 0.12% hits | AID 624173 | Q57TT1 | Potency, µM (series often up to 76.8 µM), for the others: at the top dose activity, negative = inhibition, most hits filed as inhibitors; note: % is set by controls: 0 for no effect and ±100 for the full control effect; nearly all actives have a fitted effect of over 50% in size
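Enzyme and substrate buffer are dispensed first and compound is pin-transferred. ADP at 130 uM final then starts the reaction, which runs 45 min at room temperature. Detection reagent is added for 10 min before luminescence is imaged.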
SARS PLpro yeast: SARS-CoV PLP inhibition in yeast. S. cerevisiae expressing SARS-CoV PLpro, growth rescue. Potency, µM (doses to about 32.9 µM), for the others: at the top dose activity, positive = growth rescue, usual class: activators. 330,000 compounds, 0.19% hits; calls by dose curve; note: 0% is about no effect; nearly all actives have a fitted effect of over 55% in size
RE007 growth inh: less growth of the S. pombe RE007 Vpr strain; 360,000 compounds, 0.21% hits; S. pombe RE007 Vpr strain, BacTiter-Glo ATP luminescence, 24 h; AID 651644; Potency, µM (titrated, usually from 92.2 µM), for the others: at the highest dose activity change, negative = less growth, hits mostly inhibitors; active = well fitted falling curve with a large enough effect; inconclusive = small, poorly fitted or top-dose-only effect; inactive = no such curve, though single readings can be large or run the other way; note: % is set by controls: 0 for no effect and ±100 for the full control effect; nearly all actives have a fitted effect of over 50% in size
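Fission yeast strain RE007, carrying one chromosomally integrated HIV-1 vpr copy, was seeded at OD 0.01 in PMG+AL medium with 23 nL pinned compound. After 24 h at 30 °C and 99% humidity, viability was read by BacTiter-Glo luminescence.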
LmPK inhibitor: inhibitors of Leishmania mexicana pyruvate kinase. Q27686. Potency, µM (top dose mostly 57.5 µM), inactives show at the top dose activity change, negative = inhibition, actives largely listed as inhibitors. purified LmPK, Kinase-Glo ATP luminescence, 1 h. 290,000 compounds, 0.37% hits; note: % is set by controls: 0 for no effect and ±100 for the full control effect
Target sequence (Q27686 whole entry, looked up): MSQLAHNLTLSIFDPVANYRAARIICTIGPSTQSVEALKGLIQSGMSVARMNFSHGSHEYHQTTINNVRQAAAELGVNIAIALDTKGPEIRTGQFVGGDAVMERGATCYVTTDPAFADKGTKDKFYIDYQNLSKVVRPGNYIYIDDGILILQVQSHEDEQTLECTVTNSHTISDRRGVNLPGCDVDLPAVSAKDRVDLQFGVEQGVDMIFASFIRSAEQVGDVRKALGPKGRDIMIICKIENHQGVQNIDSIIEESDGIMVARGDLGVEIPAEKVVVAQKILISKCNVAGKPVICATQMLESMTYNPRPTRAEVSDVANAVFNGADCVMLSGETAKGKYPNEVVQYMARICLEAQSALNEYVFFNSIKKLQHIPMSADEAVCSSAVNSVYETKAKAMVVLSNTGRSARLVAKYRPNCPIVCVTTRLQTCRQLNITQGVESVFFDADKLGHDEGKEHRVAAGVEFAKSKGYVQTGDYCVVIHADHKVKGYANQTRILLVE
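Screened at intermediate enzyme activity to detect both inhibitors and activators: LmPK at 0.1 nM, with a 0.5 nM enzyme column as activation reference. PEP 0.5 mM, ADP 0.1 mM; ATP detected by luminescence after 1 h.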
Sm TGR inh: blocks Schistosoma mansoni thioredoxin glutathione reductase | Q962Y6 | purified TGR, DTNB reduction, TNB absorbance 405 nm | Potency, µM (highest dose often 114 µM), for the others: at the highest dose activity change, negative = inhibition, usual class: inhibitors | 360,000 compounds, 3% hits | AID 485364; note: % is set by controls: 0 for no effect and ±100 for the full control effect; nearly all actives have a fitted effect of over 60% in size
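Kinetic colorimetric format: TGR-catalysed, NADPH-driven DTNB reduction monitored via TNB absorbance. Enzyme dispensed at 20 nM; compound exposure 15 min at room temperature before reaction start.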
Starred values were filed as active, the others as inactive; ? = inconclusive; . = no result given. Hits are enriched below; roughly 3.3% of the tested compounds scored in any of these assays. Unless noted, calls come from the whole dose curve; as a rule, active = well fitted curve in the direction sought with a large enough effect; inconclusive = small, poorly fitted or top-dose-only effect, or another doubt; inactive = no such curve, though single readings can be large; an effect the other way counts as inactive or inconclusive. Potency is the fitted concentration of half-maximal effect.

SMILES	NS1 inh	TbPYK inhibitor	SARS PLpro yeast	RE007 growth inh	LmPK inhibitor	Sm TGR inh
CCn1c(=S)sc2c(=O)n(-c3ccccc3)c(=S)[nH]c21	.	0%	1%	-3%	19%	22µM*
CCOc1ccc2c(c1)c(=O)c(C(=O)c1ccc(CC)cc1)cn2CC(=O)Nc1ccc2c(c1)OCCO2	.	-4%	.	.	.	4%
Cc1ccc(NC(=O)COc2ncnc3c(Cl)cc(Cl)cc23)cc1[N+](=O)[O-]	2%	0%	-18%	19%	-4%	4.5µM*
O=C(CSc1nc2ccccc2s1)c1sc2sc3ccccc3[n+]2c1O	2%	.	.	.	.	.
Cc1onc(-c2c(F)cccc2Cl)c1C(=O)NCc1ccccc1	19%	4%	2%	-6%	2%	5%
O=C(Nc1ccc(-n2cnnn2)cc1)c1cn2ccccc2n1	1%	0%	0%	-8%	-1%	9%
O=C(Nc1nccs1)c1cc(-c2ccco2)nc2ccccc12	24%	-2%	16%	-1%	0%	56µM*
COc1cc(C(=O)Sc2ccc(C)cc2)cc(OC)c1OC	-10%	1%	-13%	-9%	0%	-21%
C(=C\n1nnc2ccccc21)/c1ccc[nH]1	.	8%	-3%	-11%	.	25µM*
Cc1ccc(NC(=O)COC(=O)CCc2c[nH]c(=O)[nH]2)cc1	-6%	-1%	7%	11%	-2%	32µM*
COc1ccc(C(=O)c2ccc(OC)c(Br)c2)cc1Br	2%	1%	-11%	-4%	0%	10µM*
Cc1nc2ccc(S(=O)(=O)Nc3ccc(-c4nc5cccnc5s4)cc3)cc2s1	-12%	1%	-2%	-7%	-1%	-4%
CCOC(=O)Cc1csc(NC(=O)CCS(=O)(=O)Cc2ccccc2)n1	13%	1%	4%	-7%	-1%	20µM*
COc1ccc(Cn2c(SCc3ccc(C(=O)NCc4cccs4)cc3)nc3ccncc32)cc1	.	-2%	.	.	.	2%
Nc1c(C(=O)c2ccccc2)sc2nsc(SCCN3CCCC3)c12	-1%	-2%	-4%	-5%	-5%	40µM*
COc1ccc(C(=O)CCNc2cccc(Cl)c2)cc1	3%	-3%	-2%	380%	1%	45µM*
O=C1CC(c2ccccc2)CC(=O)C1Sc1ccc(Cl)cc1 (stereo unspecified)	-28%	-7%	?	6%	1%	?
O=C(CN1C(=O)CCS(=O)(=O)c2ccccc21)Nc1ccc(Cl)cc1	15%	2%	-4%	3%	-2%	50µM*
Cc1cccc(-c2nc(CS(=O)CC(=O)NC3CCCC(C)C3C)c(C)o2)c1 (stereo unspecified)	-17%	3%	-2%	-4%	-1%	5µM*
Cc1cc(N2CCOCC2)c(F)cc1C(=O)c1ccccc1	-18%	0%	12%	13µM*	3%	-25%
CCc1c(C)c(C#N)c2nc3ccccc3n2c1Cl	-4%	.	-2%	.	2%	11µM*
Cc1ccsc1/C=C/c1ccc2cccc(O)c2n1	-180%	6%	-16%	?	?	0%
O=C(/C=C/c1ccco1)N(Cc1ccccc1)C1CCS(=O)(=O)C1 (stereo unspecified)	6%	0%	0%	-13%	1%	3.2µM*
CCN(C(=O)COC(=O)CNC(=O)c1ccccc1C)C1=CCCCC1	.	-5%	1%	9%	.	-6%
O=C(C[C@H](c1ccccc1)c1c(O)c2ccccc2oc1=O)c1ccccc1	6%	.	.	.	.	.
SMILES	NS1 inh	TbPYK inhibitor	SARS PLpro yeast	RE007 growth inh	LmPK inhibitor	Sm TGR inh
Cc1ccc(C)c(S(=O)(=O)Nc2ccc(O)c3ccccc23)c1	?	-6%	7%	-4%	?	22µM*
Cc1ccc(CNC(=O)CCS(=O)(=O)c2cc3c(cc2Cl)NC(=O)CO3)o1	-1%	2%	6%	-5%	-8%	-2%
Cc1ccc(Cc2c(C)nc3nc(SCC(=O)NCc4ccco4)nn3c2C)cc1	4%	0%	-11%	29%	7%	40µM*
O=C(NCc1ccc(F)cc1)C1CC(=O)N(Cc2ccco2)C1 (stereo unspecified)	7%	-9%	6%	1%	3%	40µM*
Cc1nnc(SCC(=O)Nc2cc(S(=O)(=O)N3CCOCC3)ccc2C)s1	.	2%	3%	-17%	.	2%
CC(C)OCCCNC(=O)CN1C(=O)c2cccnc2Sc2ccccc21	.	0%	.	.	.	-3%
O=C(/C=C/c1ccc(-c2ccccc2)o1)c1ccccc1	-4%	-1%	5%	-1%	-20%	?
